Giardia FBPA inh = qHTS Assay for Inhibitors of Fructose-1,6-bisphosphate Aldolase from Giardia Lamblia; purified Giardia FBPA; Potency, µM (titrated, usually from 59.6 µM), most hits filed as inhibitors; A8B2U2; 0.71% of 290,000 active; also: nearly all actives have a fitted effect of over 55% in size
Target sequence (A8B2U2 whole entry, looked up): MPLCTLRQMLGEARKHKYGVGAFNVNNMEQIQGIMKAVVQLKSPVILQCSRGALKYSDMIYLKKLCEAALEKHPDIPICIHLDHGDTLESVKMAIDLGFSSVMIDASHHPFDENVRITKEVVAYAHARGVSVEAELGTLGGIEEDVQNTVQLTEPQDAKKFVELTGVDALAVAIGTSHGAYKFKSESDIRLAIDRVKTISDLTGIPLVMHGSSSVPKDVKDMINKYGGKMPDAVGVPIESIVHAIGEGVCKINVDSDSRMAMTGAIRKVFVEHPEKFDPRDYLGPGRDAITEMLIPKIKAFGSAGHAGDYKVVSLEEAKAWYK
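Giardia FBPA (40 nM reagent) was preincubated 10 min at RT with compound (up to 57.5 uM final), then substrate plus GAPDH/TPI/NAD/arsenate coupling system with diaphorase/resazurin was added; resorufin fluorescence (525/598 nm) was read after 20 min.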
Sm TGR block = qHTS Assay for the Inhibitors of Schistosoma Mansoni Peroxiredoxins; 3% of 360,000 active; Potency, µM (titrated, usually from 114 µM), hits mostly inhibitors; AID 485364, 2010; purified TGR, DTNB reduction, TNB absorbance 405 nm; also: nearly all actives have a fitted effect of over 60% in size
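TGR 20 nM + NADPH 100 uM (dispensed conc.), cpd preinc 15 min RT; start with NADPH (500 uM addition) then DTNB (15 mM addition). Kinetic TNB absorbance, 405 nm filter. Four-parameter Hill fit across titration.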
Pf growth 96h = Primary qHTS for delayed death inhibitors of the malarial parasite plastid, 96 hour incubation; P. falciparum luciferase reporter growth, 96 h; Potency, µM (highest dose often 28.7 µM), actives largely listed as inhibitors; 6.9% of 320,000 active; AID 504834, 2011
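Delayed-death screen, second-generation endpoint: infected erythrocytes, 2% hematocrit, 0.05% parasitemia final; 96 hours at 37 C, 5% CO2; luciferase detection reagent; luminescence decrease equals reduced growth.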
HCMV inh = qHTS Assay for inhibitors of the human cytomegalovirus (HCMV). HFF cells, HCMV-luciferase reporter, 72 h; hits give low values. activity change, negative = inhibition, % at 57.5 µM. 4.5% of 410,000 active. AID 1259415, 2018; in the data active = activity change below about -60%; inconclusive = no clear call, values can overlap the other calls; inactive = above about -39%
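Compounds were evaluated in HFFs infected with an HCMV luciferase reporter virus (MOI 1 PFU/cell). Luciferase in lysates collected 72 h post infection served as the replication measure.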
Pf growth 48h = Primary qHTS for delayed death inhibitors of the malarial parasite plastid, 48 hour incubation; P. falciparum luciferase growth in erythrocytes, 48 h; Potency, µM (doses to about 28.7 µM), hits mostly inhibitors; 5.9% of 310,000 active
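In quantitative HTS format, infected erythrocytes bearing luciferase-reporter parasites were treated for a single generation at 37 C. Luminescence after adding detection reagent served as the growth measure.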
Each line names hits and unclear results; the compound was inactive in the other large screens. A selection: hits, their analogues and other compounds. The true share with any hit is near 14%. Unless noted, calls follow the shape of the dose curve; as a rule, active = well fitted curve in the direction sought with a large enough effect; inconclusive = small, poorly fitted or top-dose-only effect, or another doubt; inactive = no such curve, though single readings can be large; an effect the other way counts as inactive or inconclusive.

COc1cccc(C2CC(c3cccs3)=NN2C(=O)CSc2nc3ccccc3s2)c1OC (centres undefined)	Pf growth 96h 7.4µM, Pf growth 48h inconclusive
CCCC(=O)OC[C@H]1CN(C2CCCC2)S(=O)(=O)c2c(Oc3ccc(F)cc3OC)cccc2O1	none (no result: Giardia FBPA inh, Sm TGR block, Pf growth 96h, Pf growth 48h)
O=C1NC2(CCCCC2)N=C1c1ccc(Br)cc1	none (no result: Pf growth 96h)
CN(C)CCNC(=O)c1ccc2nc([C@@H]3O[C@H](CO)[C@H](O)[C@H](O)[C@H]3O)[nH]c2c1	none (no result: Giardia FBPA inh, Sm TGR block, Pf growth 96h, Pf growth 48h)
C[C@@H]1CN([C@H](C)CO)C(=O)c2cc(Br)cnc2O[C@H]1CN(C)C	none (no result: Giardia FBPA inh, Sm TGR block, Pf growth 96h, Pf growth 48h)
Cc1c(Cl)cccc1NC(=S)N1CCCCCC1	Pf growth 96h inconclusive
NNC(=O)c1ccc(S(=O)(=O)N2CCc3ccccc32)cc1	Pf growth 48h 11.7µM
COC(=O)c1ccccc1NC(=O)Cn1c(=O)n(-c2ccc(C)cc2)c(=O)c2ccccc21	HCMV inh -62.0 (no result: Giardia FBPA inh, Pf growth 96h, Pf growth 48h)
COc1ccc(C)cc1NS(=O)(=O)c1cnc(N)nc1	none (no result: Giardia FBPA inh, Pf growth 96h, Pf growth 48h)
Cc1ccc2nc(Cl)c3cc(C(=O)NC4CCCCC4)sc3c2c1	none (no result: Giardia FBPA inh, Pf growth 96h, Pf growth 48h)
Cc1ccc(S(=O)(=O)N2CCOCC2)cc1NC(=O)COC(=O)c1ccc(OCc2c(C)noc2C)cc1	Pf growth 96h inconclusive, Pf growth 48h 13µM
O=C(CCN1C(=O)C2C3CCC(C3)C2C1=O)Nc1ccc(F)cc1 (centres undefined)	none
OC[C@@H]1CN(Cc2cccnc2)C[C@H](n2cnc3c(N4CCN(c5ccccc5)CC4)ncnc32)O1	none (no result: Giardia FBPA inh, Sm TGR block, Pf growth 96h, Pf growth 48h)
O=S(=O)(c1ccc2ccccc2c1)N1CCN(C(=S)Nc2ccccc2F)CC1	Pf growth 96h 3.3µM, Pf growth 48h 1.7µM
O=c1[nH]c(CN2CCCC2)nc2sc3c(c12)CCC3	none
CC(CC(=O)N1CCc2ccccc21)S(=O)(=O)c1ccc2c(c1)NC(=O)CO2 (centres undefined)	Pf growth 96h 10µM (no result: Giardia FBPA inh)
O=C(c1ccco1)N1CCN(C(=O)C23CC4CC(CC(C4)C2)C3)CC1	Pf growth 96h inconclusive, HCMV inh inconclusive
COc1ccc2[nH]cc(CCNc3ccnc(-c4ccc(C(=O)N(C)C)cc4)n3)c2c1	none (no result: Sm TGR block, Pf growth 96h, HCMV inh, Pf growth 48h)
Cc1ccc(-c2csc(NC(=O)c3cccc(N4C(=O)CCC4=O)c3)n2)o1	Sm TGR block 8.9µM (no result: HCMV inh)
O=C(NCc1ccc(F)cc1)c1[nH]c(C(F)(F)F)nc1-c1ccccc1	none (no result: Giardia FBPA inh, Sm TGR block, Pf growth 96h, Pf growth 48h)
Cc1ccc(CS(=O)(=O)c2nc3c(c(N(C)C)n2)CCCC3)cc1	Pf growth 96h inconclusive, HCMV inh -93
COc1cccc(OC)c1C(=O)Nc1cccc2c1CCCC2	none
COc1ccc(Br)cc1CNC(=O)CN1C(=O)c2cccnc2Oc2ccc(C)cc21	HCMV inh active (no result: Giardia FBPA inh, Pf growth 96h, Pf growth 48h)
CC(C)N=C(NC#N)SCc1ccc(Br)cc1	Pf growth 96h 13µM, Pf growth 48h inconclusive
COc1ccc([C@@H]2CC(=O)[C@@H]3CN(S(=O)(=O)c4ccc(C)cc4)[C@H](c4ccccc4)C[C@@H]3N2S(=O)(=O)c2ccccc2)cc1	none (no result: Giardia FBPA inh, Sm TGR block, Pf growth 96h, Pf growth 48h)
CCCCC(c1nnnn1CC1CCCO1)N1CCN(c2cccc(C)c2C)CC1 (centres undefined)	Pf growth 48h 13µM (no result: Pf growth 96h)
COc1ccc(C(=O)N(C)C2CCCN(Cc3ccccc3F)C2)cc1C (centres undefined)	Pf growth 96h 5.2µM, Pf growth 48h inconclusive
CCOC(=O)N/N=C/c1ccccc1F	none
Cc1ccc(C)c(NC(=O)CN2CCCN(Cc3cccc(Cl)c3)S2(=O)=O)c1	none (no result: Giardia FBPA inh, Pf growth 96h, Pf growth 48h)
CO[C@@H]1[C@@H]2OP(=O)(O)OC[C@H]2O[C@H]1n1c(Sc2ccc(Cl)cc2)nc2c(N)ncnc21	none (no result: Sm TGR block, Pf growth 96h, HCMV inh, Pf growth 48h)
O=S(=O)(Nc1nc2ccccc2nc1Nc1cccc(S(=O)(=O)N2CCCCC2)c1)c1ccccc1	Pf growth 96h 2.1µM, HCMV inh -83, Pf growth 48h 8.3µM
O=C(CNC(=S)NC(=O)c1cccc([N+](=O)[O-])c1)c1ccccc1	Pf growth 96h 10µM
Nc1ncncc1-c1ccc2ccccc2c1	HCMV inh -75
O=C(Nc1cccc(S(=O)(=O)N2CCCCCC2)c1)c1ccc2c(c1)OCO2	HCMV inh -62
O=C(CSc1ccccc1)N1CCCC(N2CCN(c3cccc(Cl)c3)CC2)C1 (centres undefined)	none (no result: Giardia FBPA inh, Sm TGR block, Pf growth 96h, Pf growth 48h)
COc1ccc(CCNC(=O)CCS(=O)(=O)Cc2ccccc2C)cc1OC	none
COc1ccc(C(=O)NC(=S)N2CC(C)OC(C)C2)cc1OC (centres undefined)	Giardia FBPA inh inconclusive, Pf growth 96h 5.2µM
Cc1c(CNC2CCCCC2)c(C(=O)O)c(C)n1Cc1ccc(Cl)cc1	none (no result: Giardia FBPA inh, Pf growth 96h, Pf growth 48h)
Cc1ccc(C(=O)CCNc2ccc(Br)cc2)o1	Sm TGR block inconclusive
CN1CCc2c(sc(NC(=O)c3ccc(S(=O)(=O)N4CCCC4)cc3)c2C(N)=O)C1	Sm TGR block 100µM, Pf growth 96h inconclusive, Pf growth 48h inconclusive (no result: Giardia FBPA inh)
COc1ccccc1-n1c(SCC(=O)Nc2cc(C)on2)nc2c([nH]c3ccccc32)c1=O	Pf growth 96h 12µM (no result: Giardia FBPA inh)
CCCN1CCC(NC(=O)CCc2nnc(Cc3cc(OC)ccc3OC)o2)CC1	none
CCOc1ccc(OCC)c(NC(=O)C(NS(=O)(=O)c2ccc(Br)s2)c2ccccc2)c1 (centres undefined)	none (no result: Giardia FBPA inh, Pf growth 96h, Pf growth 48h)
CCOC(=O)c1c(N=CN(C)C)c2cc([N+](=O)[O-])cnc2n1C	none
CN(C)C(=O)c1ccc(NC(=O)c2cccc(S(=O)(=O)N3CCCc4ccccc43)c2)cc1	Pf growth 96h 9.3µM, HCMV inh inconclusive, Pf growth 48h 5.2µM (no result: Giardia FBPA inh)
COc1ccccc1Oc1cc(C#N)c(C#N)cc1-n1nnc2ccccc21	Pf growth 96h 2.3µM, HCMV inh -92, Pf growth 48h 9.3µM
CCNc1nc(NCC)nc(N(C#N)CCOc2ccccc2)n1	Pf growth 96h 5.2µM, Pf growth 48h inconclusive (no result: Sm TGR block)
Cc1cc2c(=O)n(Cc3ccco3)c(SCC(=O)NCc3ccco3)nc2s1	Pf growth 48h inconclusive (no result: Pf growth 96h)
CCOC(=O)N/N=C/c1ccc(N(CC)CC)cc1O	Pf growth 96h 4.1µM, Pf growth 48h inconclusive

Bioassay records: PubChem, National Center for Advancing Translational Sciences (NCATS)
